Source: PubChem (several laboratories)
PABP polyA inh – PABP-poly(A) binding inhibition | AID 2014 | 290,000 tested, 1% active | PABP-poly(A) RNA binding, fluorescence polarization | inhibition, % at 35 µM;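 note: calls also rest on retests at 20 µM and on dose response follow-up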
eIF4E 4G PPI – eIF4E/eIF4G interaction inhibition in translation initiation; AID 782; inhibition, % at 21.7 µM; 220,000 tested, 0.37% active; P63073+Q04637; TR-FRET eIF4E-eIF4GI(517-606) binding, 2 h;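 active = inhibition above about 30%, limit read from the data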;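 note: 0% = full FRET control wells and 100% = background wells lacking eIF4GI fragment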
PABP1 MLLE inh – inhibitors of microRNA-mediated deadenylation, human PABP1 MLLE binding; P11940; 360,000 tested, 0.36% active; GST-MLLE / FITC-PAM2 fluorescence polarization; inhibition, % at 20 µM; AID 588489; in the data active = inhibition above about 35%, passing the limit was not always enough;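 note: plate controls were DMSO wells with GST-MLLE for no effect and wells lacking GST-MLLE protein for full effect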
PERK inh – blocks human PERK kinase; Q9NZJ5; CHO PERK-DD fusion, SEAP luminescence translation reporter; inhibition, % at 5.6 µM; 220,000 tested, 0.17% active; AID 1416;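 active = inhibition above the mean inhibition of all tested compounds plus 3 SD, set separately per screening campaign, cut at about 2.9% in these data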;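 note: PERK kinase domain activated by AP20187 dimerizer at 100 nM; 0% = DMSO with dimerizer and 100% = rapamycin at 8.4 µM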
eIF4H FP inh – inhibitors of RNA binding by human eIF4H; Q15056; eIF4H fluorescence polarization binding assay; inhibition, % at 35 µM; 290,000 tested, 0.94% active; AID 2012;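 note: calls also rest on retests at 20 µM and on dose response follow-up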
Numbers without * were called inactive; u = inconclusive; x = no result given; + = active, no number; [ ] = remark or other dose. Rows were chosen to be rich in hits. Some 1.6% of all compounds tested hit in one or more screens of this group. Unless noted, the rule behind the calls is not given here.

SMILES | PABP polyA inh | eIF4E 4G PPI | PABP1 MLLE inh | PERK inh | eIF4H FP inh
O=[N+]([O-])c1ccc(NN=C2CCCCC2)c([N+](=O)[O-])c1 | x | x | 14 | x | x
N#Cc1c(-c2ccco2)cc(-c2ccc(F)cc2)nc1N | 76* | x | -63 | 2 | 62*
O=C(COC(=O)CCC(=O)c1cccs1)Nc1ccccc1C(F)(F)F | x | x | -2 | x | x
S=c1[nH]nc(-c2ccco2)n1/N=C/c1ccc(Cl)cc1Cl | -7 | 49* | -38 | 1 | 0
COc1cc(Br)c(CC(=O)NC2CC2)cc1OC | 1 | x | 10 | x | -2
COc1ccc(NC(=O)c2cccnc2)c([N+](=O)[O-])c1 | -1 | 1 | -1 | 0 | -2
CCN1CCc2c(sc3c2c(NCc2ccco2)nc2nnnn23)C1 | 81* | 6 | -17 | 1 | 57*
O=C(NC1CCCCC1)C1CCN(c2cnccn2)CC1 | -9 | 40* | 2 | 1 | -3
Cc1nnc(-c2ccco2)c2cn(-c3cccc(Br)c3)nc12 | -10 | 0 | -68 | 1 | 64*
COc1ccc(NS(=O)(=O)c2cc(C(=O)N(C)CCc3ccccn3)ccc2Cl)cc1 | x | x | 18 | x | x
C#CCOCCOCCOCCNc1nc(N2CCN(C(=O)[C@H]([C@@H](C)CC)n3cc([C@@H](N)CO)nn3)CC2)nc(N2CCN(C(=O)[C@H]([C@@H](C)CC)n3cc([C@@H](N)CO)nn3)CC2)n1 | 4 | 2 | x | x | -1
O=C(O)CN1C(=O)/C(=C\c2cc(Br)ccc2OCc2ccccc2Cl)SC1=S | 24* | x | 25 | x | 60*
CC(=O)c1c(N2CCN(Cc3ccccc3)CC2)nc(=S)n(-c2ccccc2)c1C | + | 0 | -8 | 0 | 54*
COc1ncnc2c1ncn2CCCN(C)CCc1ccccn1 | x | x | 6 | x | x
COc1ccccc1C(=O)NCCNc1nc2cc(C)cc(C)c2cc1C#N | 17 | x | 17 | x | 9
Fc1ccc(-[n+]2nc(Nc3ccccc3)sc2-c2cccc(Cl)c2Cl)cc1 | 17 | x | 50* | x | -8
O=C(O)CN1C(=O)/C(=C\c2ccccc2OCc2ccc(Cl)cc2Cl)SC1=S | 22 | x | 8 | x | 15
CCC(=O)NC(=S)NNC(=O)c1ccccc1[N+](=O)[O-] | + | -1 | 10 | 0 | u
Cc1sc2ccc3sccc3c2[n+]1C | 54* | -1 | -34 | 2 | 7
COc1cccc(F)c1C(=O)NC(=O)Nc1ccc2nc(C)oc2c1 | 70* | 0 | 82 | 1 | 82
CCOC(=O)CNc1c(-c2ccccc2)nc2ccc(Cl)cn12 | -15 | -6 | -5 | 0 | -10
CCOc1ccc(-c2csc(/C(C#N)=C\c3ccc(O)c([N+](=O)[O-])c3)n2)cc1 | 0 | 6 | -25 | 0 | 58*
CCOC(=O)c1sc2nc3c(SCC(=O)O)cc(C(=O)c4ccccc4O)cn3c(=O)c2c1C | -2 | 23 | -14 | 0 | 61
O=C(COc1ccccc1)c1cn(CC(=O)N2CCOCC2)c2ccccc12 | 107* | 4 | -7 | 0 | 95*
CC1CN(C(=O)c2cc(S(=O)(=O)N3CCCCC3)ccc2Cl)CC(C)O1 (stereo not drawn) | x | x | 3 | x | x
SMILES | PABP polyA inh | eIF4E 4G PPI | PABP1 MLLE inh | PERK inh | eIF4H FP inh
CCCN(CCC)S(=O)(=O)c1ccc(C(=O)OCCN2C(=O)c3cccc4c(N5CCOCC5)ccc(c34)C2=O)cc1 | 118* | 31*[fluorescence artefact?] | 112 | 0 | 129*
COc1cc(C(CC(=O)N2CCCC2)c2c(OC)cc(OC)c3c(-c4ccccc4)cc(=O)oc23)cc(OC)c1OC (stereo not drawn) | 53* | 4 | -3 | x | 78*
COc1ccc(N/C=C/C(=O)c2ccc(C)cc2)c([N+](=O)[O-])c1 | x | x | 11 | 1 | x
CSCC(CO)NS(=O)(=O)c1ccc(C)cc1 (stereo not drawn) | -20 | 4 | -13 | 2.9* | -9
CCOc1ccc(C(=O)NCC(=O)OCC(=O)N(C)CC(=O)Nc2ccccc2CC)cc1OCC | x | x | 3 | x | x
Cc1ccc(NC(=O)CSCC(=O)NC2(C)CCS(=O)(=O)C2)cc1 (stereo not drawn) | x | x | 2 | x | x
Cc1csc(NC(=O)c2cc(C)on2)n1 | x | x | -5 | x | x
COc1cccc(NC(=O)Nc2ccncc2)c1 | -12 | -2 | 6 | 0 | -3
COc1cc(C(=O)NNC(=S)NC(=O)c2ccc(Cl)cc2)cc(OC)c1OC | 91 | 6 | 16 | 1 | 12*
CCOC(=S)N/C(=N\S(=O)(=O)c1ccccc1)c1ccccc1 | 12 | 0 | 16 | 0 | 3
C=C(C)C(=O)Nc1cccc(C2=NOC3(C2)C[C@@H](C(N)=O)N(C(=O)c2cc([N+](=O)[O-])cc([N+](=O)[O-])c2)C3)c1 (stereo partly drawn) | 43 | -3 | -4 | x | 89
CN(C)c1ccc(/C=N/NC(=O)c2ccc3nc[nH]c3c2)cc1 | -8 | 11 | -12 | 0 | -14
COC(=O)CSc1[nH]c2ccccc2c1[N+](=O)[O-] | -4 | -9 | 39* | 1 | -4
COCCCN(C(=S)NC(=O)c1ccc(C(C)(C)C)cc1)c1c(N)n(Cc2ccccc2)c(=O)[nH]c1=O | -3 | 3 | 38 | 0 | -8
